Hits are enriched below; roughly 19% of the tested compounds scored in any of these assays.
DT40 TDP1 CPT – qHTS for Inhibitors of human tyrosyl-DNA phosphodiesterase 1 (TDP1): qHTS in cells in presence of CPT; AID 686979, 2013; 420,000 tested, 12% active; chicken DT40 Tdp1-/-;hTDP1 cells + 20 nM CPT, ATP luminescence, 48 h; Potency, µM (series often up to 46.2 µM), without a hit: at the top dose activity change, negative = growth inhibition, actives largely listed as inhibitors; also: potency is read from the fitted curve at half-maximal effect; % is scaled to controls: 0 for no effect and ±100 for the full control effect; nearly all actives have a fitted effect of over 55% in size
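Chicken DT40 Tdp1-/- cells stably complemented with human TDP1 were seeded at 400 cells/well in medium containing 20 nM camptothecin, exposed to pin-transferred compounds, and grown at 37 °C for at least 48 hr. Viability was read as ATP luminescence.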
HepG2 viability – qHTS for Inhibitors of TGF-b: Cytotox Counterscreen. Potency, µM (titrated, usually from 46.1 µM), for the others: at the top dose activity change, negative = cytotoxicity, most hits filed as cytotoxic. 410,000 tested, 0.76% active. HepG2 CAGA-GFP viability, ATP luminescence, 18 h; also: potency is read from the fitted curve at half-maximal effect
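HepG2 CAGA-GFP cells (1000/well, DMEM with 1% FBS) received compound, then TGF-beta at 500 pg/mL final, and were incubated 18 hours at 37 degrees C. Viability was read by CellTiter-Glo luminescence. Media-only wells were set as complete cell-killing and DMSO as no toxicity.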
DT40 TDP1 no CPT – qHTS for Inhibitors of human tyrosyl-DNA phosphodiesterase 1 (TDP1): qHTS in cells in absence of CPT; DT40 Tdp1-/- hTDP1 cells, no CPT, ATP luminescence, 48 h; Potency, µM (top dose mostly 46.2 µM), for inactives: at the highest dose activity change, negative = growth inhibition, hits mostly inhibitors; 420,000 tested, 15% active; AID 686978, 2013; also: potency is read from the fitted curve at half-maximal effect; % is scaled to controls: 0 for no effect and ±100 for the full control effect; nearly all actives have a fitted effect of over 55% in size
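Growth kinetics read by CellTiter-Glo luminescence after ≥48 hr at 37 °C. Cells: DT40 Tdp1-/- stably carrying human TDP1, 400 per well, compound exposure in the absence of CPT (DMSO vehicle).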
TGFb inhibitor – qHTS for Inhibitors of TGF-b; AID 588855, 2011; 410,000 tested, 1.2% active; HepG2 CAGA-GFP TGF-b/SMAD3 reporter, GFP fluorescence, 18 h; TGF-beta stimulated, 500 pg/mL final; Potency, µM (titrated, usually from 46.1 µM), for the others: top-dose activity, negative = inhibition, most hits filed as inhibitors; also: potency is read from the fitted curve at half-maximal effect; % is scaled to controls: 0 for no effect and ±100 for the full control effect; nearly all actives have a fitted effect of over 65% in size
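Smad-responsive CAGA-GFP expression was quantified in HEPG2 cells exposed to compounds and 500 pg/mL final TGF-beta for 18 h at 37 degrees C; unstimulated wells defined full inhibition.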
IL-1B inflam inh – qHTS for Inhibitors of Inflammasome Signaling: IL-1-beta AlphaLISA Primary Screen; 360,000 tested, 4.7% active; THP-1 LPS/ATP IL-1B secretion, AlphaLISA, 16 h; hits give low values; AID 743279, 2014; activity change, % at 57.5 µM; in the data active = activity change below about -50%; inconclusive = mostly about -30% to -49%; also: % is scaled to controls: 0 for no effect and ±100 for the full control effect
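THP-1 cells pretreated 1 hr with compounds (up to 57.5 uM final), then stimulated with LPS (250 ng/mL final) plus ATP (1.25 mM final); secreted IL-1B measured by AlphaLISA after 16 hr, decreased signal indicating inhibition.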
ASM inhibitor – Inhibitors of Secretory Acid Sphingomyelinase (S-ASM): qHTS | Potency, µM (top dose mostly 57.5 µM), inactives show at the top dose activity change, negative = inhibition, usual class: inhibitors | 340,000 tested, 0.006% active | placental ASM, HMU-PC fluorogenic substrate, 60 min; also: potency is read from the fitted curve at half-maximal effect
Target sequence (P17405 47-631 limits assumed): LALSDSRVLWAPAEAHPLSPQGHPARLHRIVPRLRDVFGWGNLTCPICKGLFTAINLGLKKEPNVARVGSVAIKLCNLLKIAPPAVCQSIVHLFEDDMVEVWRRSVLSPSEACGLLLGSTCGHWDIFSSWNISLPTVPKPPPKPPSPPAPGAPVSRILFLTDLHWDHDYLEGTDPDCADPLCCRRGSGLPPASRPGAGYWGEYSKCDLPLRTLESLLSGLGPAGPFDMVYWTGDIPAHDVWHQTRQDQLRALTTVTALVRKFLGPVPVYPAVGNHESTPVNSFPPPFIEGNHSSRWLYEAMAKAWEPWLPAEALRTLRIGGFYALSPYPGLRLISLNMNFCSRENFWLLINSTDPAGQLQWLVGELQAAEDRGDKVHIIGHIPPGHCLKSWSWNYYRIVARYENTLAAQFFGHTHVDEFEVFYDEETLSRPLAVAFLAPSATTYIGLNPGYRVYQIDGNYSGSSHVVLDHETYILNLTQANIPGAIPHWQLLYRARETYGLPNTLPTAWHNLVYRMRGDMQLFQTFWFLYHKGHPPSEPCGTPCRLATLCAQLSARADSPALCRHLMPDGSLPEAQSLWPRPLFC
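Steps: dispense placental human ASM, pin compound, wait 10 min at room temperature, add HMU-PC0 substrate at 9 uM final, incubate 60 min at 37 °C, add stop solution raising pH to 10, read fluorescence.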
* hit, by the source's call; u = inconclusive; x = no result given; [ ] = dose if it differs, or a comment. Unless noted, calls follow the shape of the dose curve; as a rule, active = well fitted curve in the direction sought with a large enough effect; inconclusive = small, poorly fitted or top-dose-only effect, or another doubt; inactive = no such curve, though single readings can be large; an effect the other way counts as inactive or inconclusive.

SMILES	DT40 TDP1 CPT	HepG2 viability	DT40 TDP1 no CPT	TGFb inhibitor	IL-1B inflam inh	ASM inhibitor
COC(=O)c1ccccc1NC(=O)CCCN1C(=O)C(c2ccccc2)Oc2cccnc21 (stereo not drawn)	u	6.7%	u	5.7%	11.4	-4.7%
Cc1ccc(NC(=O)Cn2c(=O)ccc3cc(S(=O)(=O)N4CCC(C)CC4)ccc32)c(C)c1	u	-11.5%	23.1µM*	-3.1%	x	x
COc1cc(/C=C/C(=O)NC(C)(C)C)ccc1OCc1ccccc1	u	5.8%	u	-6.5%	-13.1	1.3%
N#Cc1ccc(Cl)cc1NC(=O)CSc1cccc[n+]1[O-]	u	5.7%	23.1µM*	3.5%	18.5	5.1%
COc1ccccc1NC(=O)c1cc2n(n1)C(C(F)(F)F)CC(c1ccc3c(c1)OCO3)N2 (stereo not drawn)	16.4µM*	-3.3%	18.4µM*	u	u	-20.0%
CC12CCC(C(=O)n3c1nc1ccccc13)C2(C)C (stereo not drawn)	18.4µM*	-27.4%	20.6µM*	-11.5%	u	0.9%
CN(C)/C=C/C(=O)c1ccc2noc(-c3ccccc3)c2c1	u	-29.9%	u	-15.8%	-52.4*	-10.5%
CC(=O)[C@@H]1[C@@H](C(=O)c2ccc(F)cc2)[C@]2(C(=O)Nc3ccccc32)[C@H]2C=Cc3cc(F)ccc3N12	u	-29.9%	u	-16.2%	-74.1*	23.2%
CCOc1ccc(N(C(C)C(=O)N2CCCC2)S(C)(=O)=O)cc1 (stereo not drawn)	u	1.5%	14.6µM*	3.3%	3.9	0.4%
COc1ccc(-c2ccc(C)cc2)cc1[C@H]1[C@H]2C=CC[C@@H](C)[C@@H]2C(=O)N1Cc1ccccc1	u	-7.6%	u	-14.5%	31.0	-7.6%
O=C(NCc1ccccc1)c1ccc2c(c1)N(Cc1ccc(F)cc1)CCS2	u	-1.4%	18.4µM*	10.5%	x	x
COc1ccc(-c2cc3nc(C)c(CCC(=O)NCCc4ccc(Cl)cc4)c(C)n3n2)c(OC)c1	13µM*	-3.3%	29.1µM*	-3.3%	x	x
O=C(c1cc2cc([N+](=O)[O-])ccc2s1)N1CCCCC1	-29.6%	-5.3%	u	-7.0%	-28.8	0.2%
O=C(NCc1ccccc1)C1=C[C@@H](c2csc3ccccc23)C[C@@H](OCc2ccc(CO)cc2)O1	2.91µM*	-29.8%	4.61µM*	u	u	-14.1%
CC1=C(C(=O)OC(C)C)C(c2cn(-c3ccccc3)nc2-c2cccs2)NC(=O)N1 (stereo not drawn)	u	-4.1%	23.1µM*	6.1%	13.7	-19.3%
Cn1c(=O)c2nc(SCCO)n(C)c2n(C)c1=O	5.2%	3.5%	u	9.4%	-4.6	1.7%
CCc1ccc(CNC(=O)c2ccc(NC(=O)N3CC(C)Sc4ccccc43)cc2)cc1 (stereo not drawn)	10.3µM*	1.3%	9.2µM*	u	x	x
COc1ccccc1-c1ccnc(-n2ncc(C(=O)NCc3ccncc3)c2C)n1	-9.1%[9.04 µM]	x	-27.5%	x	x	x
NC(=O)c1ccc(NC(=O)c2ccc(CN3CCOCC3)cc2)cc1	0.5%	-0.9%	-3.2%	-2.4%	-11.5	-0.2%
COc1ccc(S(=O)(=O)N2CCCCCC2)cc1C(=O)OCc1cccc(OC)c1OC	0.4%	3.4%	-16.1%	-1.3%	8.0	-1.3%
COc1ccc(CC(=O)Nc2cccc3ccccc23)cc1OC	u	-16.9%	u	-15.7%	2.3	4.4%
Cc1cc(C)c(CN2CCC(n3nccc3NC(=O)CCOc3ccccc3)CC2)cc1C	u	-23.4%	u	-13.5%	0.0	-0.7%

Source: PubChem BioAssay
